AMA1-RON2 inh = qHTS for Inhibitors of AMA1-RON; Towards Development of Antimalarial Drug Lead: Primary Screen | Plasmodium falciparum AMA1 (3D7) - RON2 peptide interaction | AlphaScreen AMA1-biotinylated RON2 peptide binding | Potency, µM (titrated, usually from 58.2 µM), usual class: inhibitors | actives 0.2% (n = 360,000) | AID 720542, 2013; further: nearly all actives have a fitted effect of over 45% in size
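AMA1 (3D7) with his tag at 25 nM final met compounds first, then biotinylated RON2 peptide at 25 nM; detection used donor plus acceptor beads, 10 µg/mL apiece, read by AlphaScreen after 30 min at room temperature.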
Pf growth 48h = Primary qHTS for delayed death inhibitors of the malarial parasite plastid, 48 hour incubation; P. falciparum luciferase growth in erythrocytes, 48 h; Potency, µM (highest dose often 28.7 µM), actives largely listed as inhibitors; actives 5.9% (n = 310,000); AID 504832, 2011
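Growth was read as firefly luciferase luminescence after a 48 h, 37 C, 5% CO2 exposure of compounds to reporter-bearing P. falciparum cultures (0.1% parasitemia, 2% hematocrit final) in Albumax-supplemented RPMI 1640.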
Cycloheximide cs = Cycloheximide Counterscreen for Small Molecule Inhibitors of Shiga Toxin; actives 12% (n = 300,000); max response, %; cell reporter, cycloheximide protein synthesis inhibition counterscreen; in the data active means max response mostly above about 13%, no sharp cut-off; inactive means mostly below about 14%; further: read at 38.3 µM for the half of the compounds with a filed dose
Pf growth 96h = Primary qHTS for delayed death inhibitors of the malarial parasite plastid, 96 hour incubation. P. falciparum luciferase reporter growth, 96 h. Potency, µM (series often up to 28.7 µM), hits mostly inhibitors. actives 6.9% (n = 320,000). AID 504834, 2011
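Readout is luminescence from an integrated firefly luciferase in P. falciparum. Red cells, 2% hematocrit and 0.05% parasitemia final, were cultured with compound through two parasite generations (96 hours) at 37 C, 5% CO2.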
SARS PLP yeast = qHTS of Yeast-based Assay for SARS-CoV PLP | S. cerevisiae expressing SARS-CoV PLpro, growth rescue | Potency, µM (titrated, usually from 32.9 µM), actives largely listed as activators | actives 0.19% (n = 330,000); calls by dose curve; further: nearly all actives have a fitted effect of over 55% in size
Shiga inhibitor = A qHTS for Small Molecule Inhibitors of Shiga Toxin. Vero cells, Shiga toxin protein synthesis inhibition reporter. actives 9.2% (n = 290,000). inhibition, % at 38.7 µM; in the data active means inhibition mostly above about 28%, no sharp cut-off; inactive means mostly below about 43%
Large screens that a line does not name were inactive. Hits are enriched below; roughly 19% of the tested compounds scored in any of these assays. Unless noted, the call rests on the fitted dose curve; in most records, active means well fitted curve in the direction sought with a large enough effect; inconclusive means small, poorly fitted or top-dose-only effect, or another doubt; inactive means no such curve, though single readings can be large; an effect the other way counts as inactive or inconclusive.

COc1ccc(-c2ccc(=O)n(Cc3cccc(Cl)c3)n2)cc1	Pf growth 96h inconclusive
COc1ccc(CCNc2nc(-c3ccccn3)cs2)cc1OC	Pf growth 48h inconclusive, Pf growth 96h inconclusive
COc1ccc(C(=O)N/C(N)=N/c2nc3ccccc3o2)cc1	Pf growth 96h inconclusive
O=C(NCc1ccc2c(c1)OCO2)C(=O)NCC1OCCCN1S(=O)(=O)c1ccccc1 (centres undefined)	none (no result: Pf growth 48h, Cycloheximide cs, Pf growth 96h, SARS PLP yeast, Shiga inhibitor)
O=C(Oc1oc(-c2ccco2)nc1C=Nc1ccc(Cl)cc1)c1ccco1	Cycloheximide cs 23, Shiga inhibitor 51
CCn1c(N)[n+](CC(=O)Nc2ccc(SC(F)F)cc2)c2ccccc21	AMA1-RON2 inh inconclusive, Pf growth 48h 8.3µM, Pf growth 96h 2.9µM
CS(=O)(=O)c1ccc(NC(=O)c2cccc(S(=O)(=O)N3CCN(Cc4ccccc4)CC3)c2)cc1	Pf growth 48h inconclusive, Pf growth 96h 9.28µM
COc1ccc(NC(=O)Cn2nnc(-c3ccccc3NC(=O)c3cccs3)n2)cc1	Pf growth 48h 1.85µM, Pf growth 96h inconclusive
COc1ccc(C(=O)NC2CCCCC2)cc1OC1CCN(C(C)C)CC1	Pf growth 48h inconclusive, Pf growth 96h 6.6µM
CCOC(=O)C1CCN(CC(=O)Nc2cc(S(=O)(=O)N3CCCCC3)ccc2Cl)CC1	Pf growth 48h 12µM, Pf growth 96h inconclusive (no result: Cycloheximide cs, Shiga inhibitor)
COc1cc(SC)ccc1C(=O)Nc1ncc(Cl)cc1Cl	Cycloheximide cs 35, Shiga inhibitor 79
Cc1ccc(Cl)cc1N1CCN(Cc2nnnn2Cc2ccco2)CC1	Pf growth 96h 8.28µM
N#Cc1ccccc1S(=O)(=O)N1CCN(CC(O)c2ccccc2)CC1 (centres undefined)	Pf growth 48h inconclusive, Pf growth 96h inconclusive
O=c1[nH]c(=S)n(C2CC2)c(O)c1C=Nc1ccc2c(c1)OCO2	Cycloheximide cs 13.8
O=C(Nc1ccc(F)c(Cl)c1)c1ccccc1	none (no result: Cycloheximide cs, Shiga inhibitor)
CC(=O)Nc1nnc(SCc2ccc(F)cc2)s1	Cycloheximide cs 39.0
COc1ccc2c(CC(=O)Nc3nc(C)cs3)coc2c1	none
CCC1CCc2sc(C(=O)NCC(c3ccc(OC)cc3)N3CCCC3)cc2C1 (centres undefined)	Pf growth 48h 12µM, Pf growth 96h inconclusive (no result: Cycloheximide cs, Shiga inhibitor)
Cc1ccc(N(C(=O)c2snc(C(N)=O)c2N)C(C(=O)NC2CCCC2)c2ccncc2)cc1 (centres undefined)	Pf growth 48h inconclusive
CCOC(=O)Cn1cnc(-c2ccc([N+](=O)[O-])cc2)c1	Pf growth 48h inconclusive, Cycloheximide cs 43, Shiga inhibitor 75
COc1ccc(-c2nnc(SCc3nc4ccccc4c(=O)[nH]3)o2)cc1	Cycloheximide cs 41, Shiga inhibitor 63
CC(C)(C)NC(=O)c1cc(-c2ccc3c(c2)OCO3)nc2ccccc12	none
CCn1c(=O)n(CC)c2cc(N3CCCC3)c(NC(=O)c3cccc(Cl)c3)cc21	Pf growth 48h inconclusive, Pf growth 96h 12µM
Cc1[nH]ccc2c1[nH]c1cc(=O)ccc12	Pf growth 48h 13µM, Pf growth 96h 10µM
CC(=O)NS(=O)(=O)c1ccc(NC(=O)c2ccccc2F)cc1	none
COCC(C)NC(=S)Nc1ccccc1[N+](=O)[O-] (centres undefined)	none
Cc1ccccc1N1C(=O)NC(=O)/C(=C\c2cnn(-c3ccccc3)c2)C1=O	Cycloheximide cs 24, Shiga inhibitor 56
BrC(/C=N/Nc1nc(N2CCOCC2)nc(N2CCOCC2)n1)=C/c1ccccc1	Pf growth 48h 11.7µM
O=C(COC(=O)CCC(=O)c1cccs1)NC1CCCCC1	Pf growth 96h inconclusive (no result: Cycloheximide cs, Shiga inhibitor)
O=C(O)c1ccc(S(=O)(=O)/N=C2\C=C(Nc3ccccc3F)C(=O)c3ccccc32)cc1	Pf growth 48h 2.6µM, Pf growth 96h inconclusive
COc1ccc2cc(C(=O)NCCc3ccccc3)[nH]c2c1	Cycloheximide cs 22
CC(Cn1cnc2ccccc21)C(=O)O (centres undefined)	none
COc1ccc2c(c1)oc(=O)c1cc(OC)ccc12	Cycloheximide cs 26, Shiga inhibitor 52
Cc1ccc(S(=O)(=O)N2CCC(C(=O)NCCCOC(C)C)CC2)cc1	none
COCCCNC(=O)CSc1nc2ccccc2c(=O)n1CCc1ccc(S(N)(=O)=O)cc1	Pf growth 48h inconclusive, Pf growth 96h inconclusive
COC(=O)c1c(C)[nH]c(C(=O)COC(=O)Cn2cc(C(F)(F)F)ccc2=O)c1C	none (no result: Cycloheximide cs, Shiga inhibitor)
Nc1cc2c(cc1N)-c1ccccc1C2	none (no result: Pf growth 48h, Cycloheximide cs, Pf growth 96h, SARS PLP yeast, Shiga inhibitor)
O=C(NCCC(=O)N1CCN(S(=O)(=O)c2ccccc2Cl)CC1)Nc1ccccc1	Pf growth 48h inconclusive, Pf growth 96h inconclusive (no result: Cycloheximide cs, Shiga inhibitor)
CN(C)Cc1c(O)ccc2c(-c3ccccc3)cc(=O)oc12	Pf growth 96h 9.3µM
CCSCCOC(=O)C1=C(C)N(C)C(=O)NC1c1ccc2c(c1)OCO2 (centres undefined)	none
Cc1cc([N+](=O)[O-])ccc1NC(=O)c1cccc(NC(=O)C(C)C)c1	Cycloheximide cs 15.5, Shiga inhibitor 107.9
O=S(=O)(c1ccc(Cl)cc1)N1CCN(CCc2ccncc2)CC1	none
CCOC(=O)Cc1csc(NC(=O)C(C)(C)CC)n1	Cycloheximide cs 31, Pf growth 96h inconclusive, Shiga inhibitor 51 (no result: Pf growth 48h)
Cc1ccc(C(c2nnnn2CCC(C)C)N2CCN(C)CC2)cc1 (centres undefined)	Pf growth 96h inconclusive
CCOc1ccc(NC(=O)CCN2CCCCC2)cc1	none (no result: Pf growth 96h)
